# Source: PMC7862700, “An all-to-all approach to the identification of sequence-specific readers for epigenetic DNA modifications on cytosine”
# Columns and labels:
# Assay in all cases: DAPPL (digital affinity profiling via proximity ligation, sequencing); 10 mM Tris-HCl pH 7.5, 50 mM NaCl, 1 mM DTT, 4% glycerol, room temperature, 30 min; GST-TFs on glutathione beads, 16-mer random dsDNA library, 0.1% formaldehyde crosslink after washing; high values mean tight binding
# [1] = biological target: T1, FLI1 (Homo sapiens, UniProt Q01543 1-452); conditions: protein: recombinant; tags: N-terminal GST; dsDNA, one strand shown
# T1 sequence: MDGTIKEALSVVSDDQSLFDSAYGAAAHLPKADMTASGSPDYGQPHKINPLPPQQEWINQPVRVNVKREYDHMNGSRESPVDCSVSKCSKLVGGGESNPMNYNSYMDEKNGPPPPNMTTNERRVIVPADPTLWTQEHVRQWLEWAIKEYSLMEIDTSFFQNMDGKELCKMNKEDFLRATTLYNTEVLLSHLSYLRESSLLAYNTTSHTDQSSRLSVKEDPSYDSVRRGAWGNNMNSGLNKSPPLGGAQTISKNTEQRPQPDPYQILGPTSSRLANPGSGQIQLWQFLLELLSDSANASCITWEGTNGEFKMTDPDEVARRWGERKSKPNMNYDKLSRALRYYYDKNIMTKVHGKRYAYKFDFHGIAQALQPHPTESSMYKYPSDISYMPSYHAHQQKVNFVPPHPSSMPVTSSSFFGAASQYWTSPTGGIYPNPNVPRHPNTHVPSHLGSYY
# Outline: (§1)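 The binding signal reported is, for every hexamer, its read frequency for a factor over its read frequency for the tag-only sample. Reads came from pools of yeast-expressed, GST-fused human transcription factors on glutathione beads, barcoded with DNA and mixed with that sample, which were incubated with 200 nmole of a random double-stranded 16-mer DNA library in Tris/NaCl/DTT/glycerol buffer at room temperature for 30 min. After washing, the pools were crosslinked with 0.1% formaldehyde, proximity-ligated with BsaI/T4 ligase for 1 h at 37 °C, PCR-amplified and sequenced on an Illumina NextSeq500.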
# [2] = biological target: T2, ELK1 (Homo sapiens, UniProt P19419 1-428); conditions: protein: recombinant; tags: N-terminal GST; dsDNA, one strand shown
# T2 sequence: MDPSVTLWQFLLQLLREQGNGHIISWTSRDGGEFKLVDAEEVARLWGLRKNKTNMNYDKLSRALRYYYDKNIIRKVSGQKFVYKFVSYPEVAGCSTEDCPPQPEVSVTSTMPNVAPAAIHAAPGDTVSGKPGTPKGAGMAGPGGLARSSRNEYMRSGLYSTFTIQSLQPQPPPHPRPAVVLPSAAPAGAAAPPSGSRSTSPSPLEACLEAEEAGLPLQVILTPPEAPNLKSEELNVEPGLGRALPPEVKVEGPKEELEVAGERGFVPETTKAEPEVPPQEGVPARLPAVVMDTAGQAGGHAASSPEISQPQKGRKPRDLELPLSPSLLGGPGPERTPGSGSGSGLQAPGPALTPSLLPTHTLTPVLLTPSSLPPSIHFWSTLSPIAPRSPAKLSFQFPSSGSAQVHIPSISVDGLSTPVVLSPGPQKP
# Outline: as §1
# [3] = biological target: T3, GABPA (Homo sapiens, UniProt Q06546 1-454); conditions: protein: recombinant; tags: N-terminal GST; dsDNA, one strand shown
# T3 sequence: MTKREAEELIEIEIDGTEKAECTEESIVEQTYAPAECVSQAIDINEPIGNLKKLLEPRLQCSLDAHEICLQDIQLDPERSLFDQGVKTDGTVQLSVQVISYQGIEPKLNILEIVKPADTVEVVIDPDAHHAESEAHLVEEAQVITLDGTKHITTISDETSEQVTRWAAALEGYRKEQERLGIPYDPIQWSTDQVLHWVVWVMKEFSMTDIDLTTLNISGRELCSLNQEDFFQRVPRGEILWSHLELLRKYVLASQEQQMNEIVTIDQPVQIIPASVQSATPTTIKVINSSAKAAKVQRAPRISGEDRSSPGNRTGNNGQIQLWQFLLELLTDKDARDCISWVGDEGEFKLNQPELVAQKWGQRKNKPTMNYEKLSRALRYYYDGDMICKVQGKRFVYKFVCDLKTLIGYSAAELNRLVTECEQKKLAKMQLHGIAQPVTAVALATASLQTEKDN
# Outline: as §1
# [4] = biological target: T4, ERG (Homo sapiens, UniProt P11308 1-479); conditions: protein: recombinant; tags: N-terminal GST; dsDNA, one strand shown
# T4 sequence: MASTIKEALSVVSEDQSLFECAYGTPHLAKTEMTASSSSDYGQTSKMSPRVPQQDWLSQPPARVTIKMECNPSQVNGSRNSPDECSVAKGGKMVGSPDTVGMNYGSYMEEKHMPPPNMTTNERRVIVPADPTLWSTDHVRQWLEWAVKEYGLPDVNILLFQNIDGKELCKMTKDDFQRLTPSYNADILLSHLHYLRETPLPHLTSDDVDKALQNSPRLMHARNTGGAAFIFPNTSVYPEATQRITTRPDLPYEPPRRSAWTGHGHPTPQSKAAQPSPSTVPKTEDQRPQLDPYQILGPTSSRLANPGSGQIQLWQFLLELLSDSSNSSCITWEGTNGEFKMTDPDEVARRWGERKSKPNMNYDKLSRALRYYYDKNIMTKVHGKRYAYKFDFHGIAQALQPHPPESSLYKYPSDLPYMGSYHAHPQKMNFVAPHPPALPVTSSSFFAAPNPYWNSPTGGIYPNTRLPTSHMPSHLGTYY
# Outline: as §1
# [5] = biological target: ELF1 (Homo sapiens, UniProt P32519 1-619); conditions: protein: recombinant; tags: N-terminal GST; dsDNA, one strand shown
# Outline: as §1
# [6] = biological target: T5, EHF (Homo sapiens, UniProt Q9NZC4 1-300); conditions: protein: recombinant; tags: N-terminal GST; dsDNA, one strand shown
# T5 sequence: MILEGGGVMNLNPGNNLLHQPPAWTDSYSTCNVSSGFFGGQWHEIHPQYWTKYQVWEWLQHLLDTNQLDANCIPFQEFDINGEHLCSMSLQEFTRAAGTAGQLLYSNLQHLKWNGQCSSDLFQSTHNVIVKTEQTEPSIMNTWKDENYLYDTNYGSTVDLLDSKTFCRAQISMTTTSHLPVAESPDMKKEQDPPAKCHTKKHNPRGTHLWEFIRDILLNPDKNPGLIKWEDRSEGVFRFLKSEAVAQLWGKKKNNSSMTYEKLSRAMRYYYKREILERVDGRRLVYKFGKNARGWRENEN
# Outline: as §1
# [7] = biological target: SPI1 (Homo sapiens, UniProt P17947 1-270); conditions: protein: recombinant; tags: N-terminal GST; dsDNA, one strand shown
# Outline: as §1
# [8] = biological target: SPIB (Homo sapiens, UniProt Q01892 1-262); conditions: protein: recombinant; tags: N-terminal GST; dsDNA, one strand shown
# Outline: as §1
# [9] = biological target: T6, ELK3 (Homo sapiens, UniProt P41970 1-407); conditions: protein: recombinant; tags: N-terminal GST; dsDNA, one strand shown
# T6 sequence: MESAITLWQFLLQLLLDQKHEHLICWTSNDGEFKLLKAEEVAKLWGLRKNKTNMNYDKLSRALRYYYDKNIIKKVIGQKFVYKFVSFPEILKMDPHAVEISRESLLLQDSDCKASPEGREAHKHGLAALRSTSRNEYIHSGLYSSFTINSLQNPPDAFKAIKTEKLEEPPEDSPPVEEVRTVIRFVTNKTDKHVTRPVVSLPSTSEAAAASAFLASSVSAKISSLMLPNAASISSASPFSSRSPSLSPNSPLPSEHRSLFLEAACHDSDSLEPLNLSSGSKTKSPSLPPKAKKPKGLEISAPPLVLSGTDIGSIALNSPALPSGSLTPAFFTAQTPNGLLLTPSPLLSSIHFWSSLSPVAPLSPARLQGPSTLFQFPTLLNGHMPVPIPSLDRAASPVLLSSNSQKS
# Outline: as §1
# [10] = biological target: T7, FEV (Homo sapiens, UniProt Q99581 1-238); conditions: protein: recombinant; tags: N-terminal GST; dsDNA, one strand shown
# T7 sequence: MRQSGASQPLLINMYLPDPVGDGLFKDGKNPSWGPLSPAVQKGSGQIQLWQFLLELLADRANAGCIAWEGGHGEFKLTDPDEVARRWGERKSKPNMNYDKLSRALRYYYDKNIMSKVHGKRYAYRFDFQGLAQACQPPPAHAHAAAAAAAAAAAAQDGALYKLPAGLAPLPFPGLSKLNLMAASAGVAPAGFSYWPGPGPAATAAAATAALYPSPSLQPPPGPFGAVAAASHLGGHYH
# Outline: as §1
# [11] = biological target: ETV5 (Homo sapiens, UniProt P41161 1-510); conditions: protein: recombinant; tags: N-terminal GST; dsDNA, one strand shown
# Outline: as §1
# [12] = biological target: HSF1 (Homo sapiens, UniProt Q00613 1-529); conditions: protein: recombinant; tags: N-terminal GST; chain copies: 3; dsDNA, one strand shown
# Outline: as §1
# [13] = biological target: T8, SPIC (Homo sapiens, UniProt Q8N5J4 1-248); conditions: protein: recombinant; tags: N-terminal GST; dsDNA, one strand shown
# T8 sequence: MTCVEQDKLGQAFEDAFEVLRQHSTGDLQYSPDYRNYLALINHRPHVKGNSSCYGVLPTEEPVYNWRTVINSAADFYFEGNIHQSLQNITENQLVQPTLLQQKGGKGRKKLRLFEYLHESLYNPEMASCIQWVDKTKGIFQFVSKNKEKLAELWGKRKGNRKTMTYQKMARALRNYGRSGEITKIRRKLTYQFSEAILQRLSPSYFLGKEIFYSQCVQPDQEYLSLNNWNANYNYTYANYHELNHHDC
# Outline: as §1
# [14] = biological target: ELF4 (Homo sapiens, UniProt Q99607 1-663); conditions: protein: recombinant; tags: N-terminal GST; dsDNA, one strand shown
# Outline: as §1
# [15] = biological target: T9, ELK4 (Homo sapiens, UniProt P28324-2 1-405); conditions: protein: recombinant; tags: N-terminal GST; dsDNA, one strand shown
# T9 sequence: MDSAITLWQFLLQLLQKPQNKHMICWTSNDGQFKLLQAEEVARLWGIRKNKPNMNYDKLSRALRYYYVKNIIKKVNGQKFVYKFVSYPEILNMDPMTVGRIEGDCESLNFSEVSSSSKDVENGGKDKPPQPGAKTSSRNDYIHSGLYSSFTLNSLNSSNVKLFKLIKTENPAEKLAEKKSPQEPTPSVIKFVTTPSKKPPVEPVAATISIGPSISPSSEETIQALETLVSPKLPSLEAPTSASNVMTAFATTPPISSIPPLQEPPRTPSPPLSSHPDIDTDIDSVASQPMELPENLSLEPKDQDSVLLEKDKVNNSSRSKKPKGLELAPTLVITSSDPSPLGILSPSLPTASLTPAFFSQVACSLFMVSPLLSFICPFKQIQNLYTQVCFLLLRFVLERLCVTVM
# Outline: as §1
# [16] = biological target: T10, ETV2 (Homo sapiens, UniProt O00321 1-342); conditions: protein: recombinant; tags: N-terminal GST; dsDNA, one strand shown
# T10 sequence: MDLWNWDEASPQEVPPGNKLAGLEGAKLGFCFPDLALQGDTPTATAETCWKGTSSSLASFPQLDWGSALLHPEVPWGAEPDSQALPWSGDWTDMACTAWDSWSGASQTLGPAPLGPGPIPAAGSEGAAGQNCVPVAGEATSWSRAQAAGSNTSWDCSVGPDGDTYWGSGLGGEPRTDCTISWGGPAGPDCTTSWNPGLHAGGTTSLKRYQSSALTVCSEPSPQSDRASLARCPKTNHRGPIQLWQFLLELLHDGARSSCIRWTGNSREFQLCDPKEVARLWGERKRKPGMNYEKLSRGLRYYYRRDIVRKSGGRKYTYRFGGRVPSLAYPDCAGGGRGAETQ
# Outline: as §1
# [17] = biological target: T11, ELF3 (Homo sapiens, UniProt P78545 1-371); conditions: protein: recombinant; tags: N-terminal GST; dsDNA, one strand shown
# T11 sequence: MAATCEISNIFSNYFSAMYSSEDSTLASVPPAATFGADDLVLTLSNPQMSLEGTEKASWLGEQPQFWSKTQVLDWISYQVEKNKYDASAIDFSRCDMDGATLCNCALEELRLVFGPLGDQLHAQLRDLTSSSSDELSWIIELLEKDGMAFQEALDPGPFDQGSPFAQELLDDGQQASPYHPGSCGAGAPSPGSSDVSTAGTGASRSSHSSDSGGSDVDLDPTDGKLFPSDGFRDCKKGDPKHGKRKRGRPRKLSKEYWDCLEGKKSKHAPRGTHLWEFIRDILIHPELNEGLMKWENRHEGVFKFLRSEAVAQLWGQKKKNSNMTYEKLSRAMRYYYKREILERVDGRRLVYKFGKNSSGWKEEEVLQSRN
# Outline: as §1
# [18] = biological target: CRX (Homo sapiens, UniProt O43186 1-299); conditions: protein: recombinant; tags: N-terminal GST; dsDNA, one strand shown
# Outline: as §1
# [19] = biological target: ETV1 (Homo sapiens, UniProt P50549 1-477); conditions: protein: recombinant; tags: N-terminal GST; dsDNA, one strand shown
# Outline: as §1
# Chain of ELF4 (Q99607 whole entry): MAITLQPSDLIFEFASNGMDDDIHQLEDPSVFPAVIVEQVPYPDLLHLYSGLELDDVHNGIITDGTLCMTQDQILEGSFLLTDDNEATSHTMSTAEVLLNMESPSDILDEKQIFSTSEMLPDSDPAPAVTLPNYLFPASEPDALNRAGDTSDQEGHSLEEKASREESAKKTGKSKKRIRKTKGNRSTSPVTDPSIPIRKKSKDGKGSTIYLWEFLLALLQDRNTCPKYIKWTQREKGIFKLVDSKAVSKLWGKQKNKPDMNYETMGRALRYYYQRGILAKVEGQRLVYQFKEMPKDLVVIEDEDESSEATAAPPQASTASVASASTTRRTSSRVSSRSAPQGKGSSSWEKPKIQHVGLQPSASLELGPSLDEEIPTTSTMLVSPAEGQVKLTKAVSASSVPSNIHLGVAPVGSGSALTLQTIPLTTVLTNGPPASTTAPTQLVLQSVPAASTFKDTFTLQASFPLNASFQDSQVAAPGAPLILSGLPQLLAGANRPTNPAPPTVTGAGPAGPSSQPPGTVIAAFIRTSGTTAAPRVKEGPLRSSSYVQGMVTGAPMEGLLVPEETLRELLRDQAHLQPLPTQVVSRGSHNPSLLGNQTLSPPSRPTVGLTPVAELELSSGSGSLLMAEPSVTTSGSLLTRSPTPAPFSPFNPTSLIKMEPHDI
# Chain of ETV1 (P50549 whole entry): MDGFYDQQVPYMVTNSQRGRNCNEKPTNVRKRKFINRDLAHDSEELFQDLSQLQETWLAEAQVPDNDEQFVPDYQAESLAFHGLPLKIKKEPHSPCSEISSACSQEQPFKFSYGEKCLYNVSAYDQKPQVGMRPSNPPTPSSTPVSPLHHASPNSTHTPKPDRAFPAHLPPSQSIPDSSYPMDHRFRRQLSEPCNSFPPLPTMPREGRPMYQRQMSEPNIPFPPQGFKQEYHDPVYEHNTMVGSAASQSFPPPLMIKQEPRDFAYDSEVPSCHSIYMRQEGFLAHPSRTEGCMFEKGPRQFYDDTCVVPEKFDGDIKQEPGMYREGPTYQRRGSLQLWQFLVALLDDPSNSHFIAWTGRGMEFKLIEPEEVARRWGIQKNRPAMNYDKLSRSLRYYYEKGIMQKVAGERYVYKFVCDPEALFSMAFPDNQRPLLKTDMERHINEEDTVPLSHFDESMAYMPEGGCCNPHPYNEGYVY
# Chain of CRX (O43186 whole entry): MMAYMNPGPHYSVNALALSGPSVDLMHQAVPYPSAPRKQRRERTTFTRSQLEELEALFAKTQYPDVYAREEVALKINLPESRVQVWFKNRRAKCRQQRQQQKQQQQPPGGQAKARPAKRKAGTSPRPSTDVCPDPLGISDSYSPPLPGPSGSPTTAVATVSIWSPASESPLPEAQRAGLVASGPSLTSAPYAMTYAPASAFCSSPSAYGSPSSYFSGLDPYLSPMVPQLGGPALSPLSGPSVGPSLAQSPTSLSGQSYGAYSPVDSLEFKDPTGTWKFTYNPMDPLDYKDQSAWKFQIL
# Chain of HSF1 (Q00613 whole entry): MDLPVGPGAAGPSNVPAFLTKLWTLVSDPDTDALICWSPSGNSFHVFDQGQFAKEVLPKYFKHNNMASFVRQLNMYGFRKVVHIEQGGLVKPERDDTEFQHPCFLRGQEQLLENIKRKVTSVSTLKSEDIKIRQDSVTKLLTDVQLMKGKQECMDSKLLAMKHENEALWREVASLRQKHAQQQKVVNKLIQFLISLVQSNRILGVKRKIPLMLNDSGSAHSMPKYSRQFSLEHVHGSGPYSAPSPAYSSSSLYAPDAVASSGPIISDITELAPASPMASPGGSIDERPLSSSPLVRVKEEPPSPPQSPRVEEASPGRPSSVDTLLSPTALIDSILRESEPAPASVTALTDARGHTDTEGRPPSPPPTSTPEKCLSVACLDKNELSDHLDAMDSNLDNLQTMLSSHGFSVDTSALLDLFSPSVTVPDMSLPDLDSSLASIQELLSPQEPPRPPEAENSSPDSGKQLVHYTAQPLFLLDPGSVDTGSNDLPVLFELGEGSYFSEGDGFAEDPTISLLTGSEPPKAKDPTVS
# Chain of ELF1 (P32519 whole entry): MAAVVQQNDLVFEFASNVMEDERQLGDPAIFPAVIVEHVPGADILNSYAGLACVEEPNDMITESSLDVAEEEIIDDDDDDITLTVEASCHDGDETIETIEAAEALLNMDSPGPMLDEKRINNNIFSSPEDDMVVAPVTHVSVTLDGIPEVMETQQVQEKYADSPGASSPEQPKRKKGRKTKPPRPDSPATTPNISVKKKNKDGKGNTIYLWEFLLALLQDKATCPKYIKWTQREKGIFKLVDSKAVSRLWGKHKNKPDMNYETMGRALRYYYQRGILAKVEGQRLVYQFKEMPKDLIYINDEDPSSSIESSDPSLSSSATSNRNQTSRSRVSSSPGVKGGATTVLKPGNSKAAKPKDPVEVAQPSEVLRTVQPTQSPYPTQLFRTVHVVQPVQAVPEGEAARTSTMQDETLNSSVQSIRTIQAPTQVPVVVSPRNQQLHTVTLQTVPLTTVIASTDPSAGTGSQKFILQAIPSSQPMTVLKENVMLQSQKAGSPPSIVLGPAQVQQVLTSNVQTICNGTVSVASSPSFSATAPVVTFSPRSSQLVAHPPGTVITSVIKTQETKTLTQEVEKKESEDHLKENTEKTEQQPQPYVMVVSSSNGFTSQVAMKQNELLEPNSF
# Chain of ETV5 (P41161 whole entry): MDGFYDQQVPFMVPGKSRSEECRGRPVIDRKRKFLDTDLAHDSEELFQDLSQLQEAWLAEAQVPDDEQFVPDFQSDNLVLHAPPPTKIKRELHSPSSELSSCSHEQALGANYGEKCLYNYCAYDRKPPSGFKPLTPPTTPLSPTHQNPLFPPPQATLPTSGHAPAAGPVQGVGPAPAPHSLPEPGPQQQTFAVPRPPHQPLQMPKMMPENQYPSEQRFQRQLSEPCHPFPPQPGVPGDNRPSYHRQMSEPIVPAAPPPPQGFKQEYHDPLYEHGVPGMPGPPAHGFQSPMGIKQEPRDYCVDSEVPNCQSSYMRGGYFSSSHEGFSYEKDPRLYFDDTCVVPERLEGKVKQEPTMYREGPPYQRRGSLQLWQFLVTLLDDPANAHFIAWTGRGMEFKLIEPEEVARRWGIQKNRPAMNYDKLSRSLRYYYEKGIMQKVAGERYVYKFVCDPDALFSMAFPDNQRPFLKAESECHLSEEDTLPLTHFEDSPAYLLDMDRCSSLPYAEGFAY
# Chain of SPIB (Q01892 whole entry): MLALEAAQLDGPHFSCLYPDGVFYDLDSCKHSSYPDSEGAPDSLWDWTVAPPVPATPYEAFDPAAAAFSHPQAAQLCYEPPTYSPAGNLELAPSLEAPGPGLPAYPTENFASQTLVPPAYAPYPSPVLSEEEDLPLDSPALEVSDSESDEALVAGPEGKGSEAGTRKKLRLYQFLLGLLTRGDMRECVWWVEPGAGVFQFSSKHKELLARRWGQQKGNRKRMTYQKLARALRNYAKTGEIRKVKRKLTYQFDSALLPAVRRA
sequence,measurement,setting,value
TGAATT,binding signal,[1],"1.15 fold enrichment (6-mer frequency, TF over GST control)"
same,binding signal,[2],"1.09 fold enrichment (6-mer frequency, TF over GST control)"
same,binding signal,[3],"1.19 fold enrichment (6-mer frequency, TF over GST control)"
same,binding signal,[4],"1.17 fold enrichment (6-mer frequency, TF over GST control)"
same,binding signal,[5],"1.1 fold enrichment (6-mer frequency, TF over GST control)"
same,binding signal,[6],"1.17 fold enrichment (6-mer frequency, TF over GST control)"
same,binding signal,[7],"1.22 fold enrichment (6-mer frequency, TF over GST control)"
same,binding signal,[8],"1.19 fold enrichment (6-mer frequency, TF over GST control)"
same,binding signal,[9],"1.06 fold enrichment (6-mer frequency, TF over GST control)"
same,binding signal,[10],"1.18 fold enrichment (6-mer frequency, TF over GST control)"
same,binding signal,[11],"1.15 fold enrichment (6-mer frequency, TF over GST control)"
same,binding signal,[12],"1.23 fold enrichment (6-mer frequency, TF over GST control)"
same,binding signal,[13],"1.34 fold enrichment (6-mer frequency, TF over GST control)"
same,binding signal,[14],"1.16 fold enrichment (6-mer frequency, TF over GST control)"
same,binding signal,[15],"1.01 fold enrichment (6-mer frequency, TF over GST control)"
same,binding signal,[16],"1.19 fold enrichment (6-mer frequency, TF over GST control)"
same,binding signal,[17],"1.12 fold enrichment (6-mer frequency, TF over GST control)"
same,binding signal,[18],"1.38 fold enrichment (6-mer frequency, TF over GST control)"
same,binding signal,[19],"1.23 fold enrichment (6-mer frequency, TF over GST control)"
